# ADAM10 inh – inhibitors of human ADAM10 | inhibition, % at 7 µM | recombinant ADAM10, EDANS/DABCYL FRET peptide cleavage, 3 h | O14672 | 370,000 tested, 0.62% active;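 active = inhibition above a per-campaign cutoff equal to the mean of compounds falling between control-based bounds plus 3 SD, cut at about 20% in these data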;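 note: 0% = DMSO wells while the 100% control is not disclosed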
# CendR NRP1 mod – alters CendR peptide binding to human NRP-1; O14786; FAM-RPARPAR peptide binding to NRP-1, fluorescence polarization; inhibition, % at 25 µM; 360,000 tested, 0.85% active;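 active = inhibition or corrected inhibition above about 18%, plus a signal ratio from 0.5 to 1.5, limit read from the data, passing the limit was not always enough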
# sPLA2-III inh – Blocks human group III sPLA2 activity. AID 743126. Q9NZ20. inhibition, % at 12.2 µM. 370,000 tested, 0.56% active. QFRET BODIPY PC-A2 liposome hydrolysis, fluorescence;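 active = inhibition above mean plus 3 SD of compounds lying within the high and low control bounds, cut at about 19% in these data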;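 note: 0% = median of test compound wells and 100% = no enzyme DMSO wells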
# proKLK7 act – activators of human kallikrein-7 zymogen; P49862; purified proKLK7, EDANS-DABCYL substrate fluorescence; 100% is mature enzyme control, 0% vehicle; activation, % at 7 µM; 370,000 tested, 0.9% active; AID 652039;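 active = activation above the mean of all tested compounds plus 3 SD, computed per campaign excluding outliers beyond control limits, cut at about 13% in these data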
# ADAM17 inh – inhibits human ADAM17 | recombinant ADAM17, EDANS/DABCYL FRET peptide cleavage | inhibition, % at 6.95 µM | 370,000 tested, 0.83% active | AID 720648;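 active = inhibition above the mean of compounds lying between control limits plus 3 SD, set per campaign, cut at about 8.5% in these data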;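 note: 0% = DMSO-only wells as the low control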
# Target sequence (P78536 215-824 limits assumed): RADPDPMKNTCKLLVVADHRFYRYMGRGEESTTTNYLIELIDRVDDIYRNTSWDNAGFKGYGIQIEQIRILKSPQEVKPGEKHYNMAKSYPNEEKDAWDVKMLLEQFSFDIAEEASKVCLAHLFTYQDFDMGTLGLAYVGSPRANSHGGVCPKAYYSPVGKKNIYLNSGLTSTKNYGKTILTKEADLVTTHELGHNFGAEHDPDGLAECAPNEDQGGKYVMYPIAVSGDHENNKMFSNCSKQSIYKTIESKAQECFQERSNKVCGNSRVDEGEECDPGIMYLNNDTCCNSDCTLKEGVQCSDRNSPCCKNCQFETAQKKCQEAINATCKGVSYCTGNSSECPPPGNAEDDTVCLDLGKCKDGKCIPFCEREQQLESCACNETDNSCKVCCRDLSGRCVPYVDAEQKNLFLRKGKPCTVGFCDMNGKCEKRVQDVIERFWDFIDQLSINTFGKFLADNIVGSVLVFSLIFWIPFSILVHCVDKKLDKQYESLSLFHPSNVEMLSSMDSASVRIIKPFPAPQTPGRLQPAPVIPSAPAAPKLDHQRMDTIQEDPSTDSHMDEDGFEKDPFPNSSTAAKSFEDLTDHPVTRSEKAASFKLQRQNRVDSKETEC
# ADAM10 counter – inhibits human ADAM10 in ADAM17 exosite counter-screen | shares compounds with ADAM17 inh | 2,900 tested, 47% active | inhibition, % at 6.95 µM | recombinant ADAM10, EDANS/DABCYL FRET peptide cleavage, 3 h;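 active = mean inhibition over the triplicate runs exceeds the activity threshold set in the earlier primary screen, cut at about 20% in these data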;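 note: 0% = DMSO wells and 100% = marimastat wells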
# ADAM17 confirm – confirmation of inhibitors of human ADAM17. inhibition, % at 6.95 µM. recombinant ADAM17, EDANS/DABCYL QFRET peptide cleavage. shares compounds with ADAM17 inh. 2,900 tested, 65% active;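 active = mean inhibition across replicates above the hit cutoff set in the primary screen, cut at about 8.5% in these data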;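 note: 0% = DMSO wells and 100% = marimastat wells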
# The depositor's hits bear a star; i = inactive; . = no result given. Shown are actives, neighbours in structure and some others; about 3.4% of the full set was active somewhere.
SMILES,ADAM10 inh,CendR NRP1 mod,sPLA2-III inh,proKLK7 act,ADAM17 inh,ADAM10 counter,ADAM17 confirm
COc1ccc(CC(/C=C/c2ccc(F)cc2)c2ccccc2)cc1 (centres undefined),-5.7,.,6.3,-0.6,-4.3,.,.
COC(=O)[C@]12CCCCC=C1N(Cc1ccc(OC)cc1)C(=O)[C@@H]2CC(=O)NCc1cccs1,0.9,.,-0.6,0.7,2.2,.,.
CN1C(=O)c2cccc3c(S(=O)(=O)Nc4ccccc4F)ccc1c23,-8.4,0.9,-6.4,2.7,-0.1,.,.
Cc1ccc(S(=O)(=O)N2CCC(C(=O)Nc3ccc(S(=O)(=O)N4CCCC4)cc3)CC2)cc1,-1.3,3.2,-22.8,0.6,12.8*,21.0*,11.5*
CCCC(C)NC(=S)NC(=O)c1cc(S(=O)(=O)N2CCOCC2)ccc1C (centres undefined),-2.0,-1.6,-1.3,0.1,2.3,.,.
O=C(COc1ccccc1Br)NCCc1nc2ccccc2[nH]1,6.7,-6.0,-9.7,-0.2,8.9*,11.5,2.2
Cc1noc(C)c1NC(=O)Nc1ccc2c(c1)C(=O)N([C@H](C)CO)C[C@H](C)[C@H](CN(C)C(=O)NC1CCCCC1)OCCCC[C@@H](C)O2,3.7,-10.5,-5.3,0.3,9.8*,26.5*,7.0
Cc1ccc2c(c1)N(CCCC(=O)N(C)Cc1ccccc1Cl)C(=O)CO2,-1.1,.,-6.7,0.1,1.3,.,.
C(=N\Nc1ncnc2sc3c(c12)CCC3)/c1ccncc1,-3.0,-7.3,5.4,0.3,-0.7,.,.
COC(=O)[C@]12C[C@H](CC(=O)N3CCC(c4ccccc4)CC3)C(=O)N(Cc3cccc4ccccc34)C1=C[C@H](C1CCCC1)O[C@@H]2C,-4.6,.,9.8,-0.1,-4.2,.,.
CCN(CC)C(=O)CC[C@@H]1CC[C@]2(CCCN(C(=O)c3ccco3)C2)O1,-7.8,.,3.6,-0.7,-3.7,.,.
COc1ccc(-c2cc(NC(=O)Cc3c(C)[nH]c4ccccc34)ccc2Nc2cccnc2)cc1F,3.0,.,-24.8,-2.1,0.2,.,.
CCCC[C@@H]1CNCCN1CCc1cc(C(F)(F)F)cc(C(F)(F)F)c1,4.0,-2.2,16.4,0.5,9.0*,-0.1,0.0
Cc1ccccc1CN1CCCCC(NC(=O)c2c(F)cccc2F)C1=O (centres undefined),-5.6,.,8.6,0.1,2.1,.,.
NS(=O)(=O)c1ccc(NCc2cc(Cl)ccc2OCc2ccc(F)cc2)cc1,16.3,-12.0,-9.4,0.3,9.3*,19.6,11.5*
COc1cc(/C=N/NC(=O)c2cc(-c3ccccc3)nc3ccccc23)ccc1O,8.2,8.2,-9.0,-0.6,1.2,.,.
CC(C)(C)OC(=O)NCc1ccc(NC(=O)c2nc[nH]c2C(=O)N[C@@H](Cc2ccccc2)C(=O)OC(C)(C)C)cc1,17.4,-1.4,-11.0,-5.5,8.9*,46.2*,23.3*
CCCCOC(=O)c1ccc(NC(=O)Nc2ccc(OC)c(OC)c2)cc1,17.9,16.2,-50.5,-0.1,11.7*,26.6*,12.5*
O=[N+]([O-])c1c(Nc2ccccc2O)cc(Cl)c2nonc12,6.0,11.4,-43.0,0.3,4.8,.,.
COc1ccc(CCN(C(=O)C(F)(F)F)C(C(=O)NC2CCCCC2)c2ccc(C)s2)cc1 (centres undefined),3.2,9.4,1.6,-0.1,9.1*,-2.2,0.7
CCc1ccc(S(=O)(=O)Nc2ccc(-c3nc4cccnc4s3)cc2)s1,i,-13.0,-56.1,-33.0,i,.,.
Nc1n[nH]c(N)c1N=Nc1ccc(Cl)cc1,16.6,-5.5,9.0,-0.1,10.5*,2.1,2.1
Cc1cccc(CSCCNC(=O)c2ccc(N(C)S(=O)(=O)c3ccccc3)cc2)c1,19.4,-6.2,-29.6,0.4,10.5*,23.4*,11.6*
CCOc1cccc(-c2c(C(=O)N/N=C/c3ccc(C)s3)nnn2-c2nonc2N)c1,12.8,5.3,-28.1,0.5,9.7*,-20.0,2.8
Cc1ccc(NC(=O)c2cc([N+](=O)[O-])ccc2NCc2cccnc2)cc1,11.8,0.9,-16.5,0.3,9.2*,15.4,8.6
SMILES,ADAM10 inh,CendR NRP1 mod,sPLA2-III inh,proKLK7 act,ADAM17 inh,ADAM10 counter,ADAM17 confirm
CCOc1ccc(N(CC(=O)NCCSc2ccccn2)S(C)(=O)=O)cc1,5.7,11.6,-5.1,0.2,10.1*,-3.0,1.3
COc1ccc(C2C(C#N)=C(N)Nc3onc(C(C)(C)C)c32)c(OC)c1 (centres undefined),7.6,0.0,2.4,6.0,8.7*,7.4,6.6
Cc1c(NC(=O)c2cccc(NC(=O)c3ccco3)c2)cccc1C(=O)O,5.6,5.7,1.0,-0.1,9.0*,-7.2,-0.8
COC1=C[C@H](C(=O)NC2CCN(Cc3ccccc3)CC2)C(C)C(c2ccccc2)CC1=O (some centres undefined),-7.2,.,-3.4,0.7,-4.4,.,.
CCOC(=O)N1CCN(C(=O)C[C@H]2C[C@@]3(C(=O)OC)C(=C[C@H](C(C)(C)C)O[C@@H]3C)N(Cc3cccc4ccccc34)C2=O)CC1,16.5,.,-12.2,0.0,7.8,.,.
CC(=O)Nc1ccc(NC(=O)C(C)OC(=O)C23CC4CC(CC(Cl)(C4)C2)C3)cc1 (centres undefined),-4.5,0.9,-13.5,1.0,9.9*,6.1,6.3
Cc1nn(CC(=O)NCCCN2CCN(C)CC2)c(=O)c2cc(-c3ccccc3)nn12,2.4,5.6,6.8,0.7,-1.3,.,.
O=c1cc(-c2ccccc2)c2cc(Cl)c(O)c(CN3CCOCC3)c2o1,-53.8,-3.1,1.2,12.5,-24.6,.,.
NC(CSC(c1ccccc1)(c1ccccc1)c1cccc2ccccc12)C(=O)O (centres undefined),.,-17.5,.,.,.,.,.
COc1cc(F)c(S(=O)(=O)N2CCCN(S(=O)(=O)c3cccc(N)c3)CC2)c(F)c1,-3.0,.,-10.4,.,-2.6,.,.
O=C(Nc1ccc(N2CCCC2)cc1)c1cccc(F)c1,7.7,-15.1,14.0,-0.1,17.7*,-2.8,4.3
CCN(c1cccc(C(F)(F)F)c1)S(=O)(=O)c1ccc2c(c1)CCN2C(C)=O,10.5,-6.1,-5.7,0.1,8.7*,20.3*,10.7*
O=C(N[C@H]1C/C=C\C[C@@H](CC(=O)N(CCO)Cc2ccccc2)C(=O)N[C@H](Cc2c[nH]c3ccccc23)COC1=O)OCC1c2ccccc2-c2ccccc21,9.2,8.7,-37.8,0.9,10.3*,21.0*,13.0*
OC(COc1ccc(OCc2ccccc2)cc1)CN1CCOCC1 (centres undefined),10.0,-10.6,-11.4,-0.3,10.5*,5.9,4.4
